From PubChem BioAssay
PvdQ acylase – blocks Pseudomonas aeruginosa PvdQ acylase activity; purified PvdQ acylase, fluorescence plate reader; inhibition, % at 10 µM; 340,000 compounds, 0.063% hits; in the data active = inhibition above about 30%, passing the limit was not always enough; inconclusive = no clear call, values can overlap the other calls;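 note: 0% = vehicle neutral wells and 100% = reference inhibitor wells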
RAD54 inh – inhibitors of human RAD54 branch migration. AID 602329. inhibition, % at 10.4 µM. RAD54 Holliday junction branch migration, FAM/BHQ fluorescence. Q92698. 360,000 compounds, 0.14% hits;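 active = mean normalized replicate activity at least 40 and at least half of replicates scoring 40 or more; inconclusive = only one of the two criteria met; inactive = mean below 40 and under half of replicates reaching 40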;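 note: 0% = median of neutral control wells and 100% = median of positive control wells; inhibitors cause a drop in the FAM fluorescence signal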
Glyco luc inh – N-linked glycosylation inhibition; D54 ERlucT glycosylation luciferase reporter, 24 h; percent of 100 nM tunicamycin response; reporter increase, % at 12.5 µM; 360,000 compounds, 0.23% hits;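 active = mean luciferase reporter signal, scaled so untreated is 0 and the glycosylation-blocking control 100, at or above a set limit in every replicate; inconclusive = mean reaches the limit but not every replicate does; inactive = mean below the limit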;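 note: luciferase carries N-glycosylation sites so blocking glycosylation raises the light; 0% = median of neutral control wells and 100% = median of 100 nM tunicamycin wells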
F508del corr – CFTR F508del correction in bronchial cells; CFBE cells, YFP halide quenching; stimulated with forskolin plus potentiator P3; % fluorescence drop versus neutral controls; activity (quench increase), % at 7.58 µM; 350,000 compounds, 0.36% hits;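 active = mean added fluorescence quench of at least 8% versus neutral control, with both replicates also reaching 8%; inconclusive = only one of the mean or replicate conditions met; inactive = mean below 8% and not both replicates reaching 8%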;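 note: cells transiently co-express mutant CFTR-F508del with the halide-sensitive YFP; corrector assay measuring rescue of mutant channel to the surface after 24 h compound exposure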
dFosB activator – mouse delta FosB homodimer activation. activation, % at 25 µM. AID 493131. 340,000 compounds, 0.99% hits. P13346. purified delta FosB, TAMRA-CDK5 oligo fluorescence polarization; percent of positive-control signal above neutral wells;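 active = mean activation above about 17%, with every replicate also reaching it, limit read from the data, passing the limit was not always enough; inconclusive = only one of the two conditions met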
RAD52 inh – blocks human RAD52 DNA annealing | recombinant RAD52 DNA annealing, FRET fluorescence | inhibition, % at 18.7 µM | 360,000 compounds, 0.46% hits | AID 651710;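 active = every replicate showing at least 50% inhibition; inconclusive = mean inhibition at least 50% but not in every replicate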
Target sequence (P43351 whole entry, looked up): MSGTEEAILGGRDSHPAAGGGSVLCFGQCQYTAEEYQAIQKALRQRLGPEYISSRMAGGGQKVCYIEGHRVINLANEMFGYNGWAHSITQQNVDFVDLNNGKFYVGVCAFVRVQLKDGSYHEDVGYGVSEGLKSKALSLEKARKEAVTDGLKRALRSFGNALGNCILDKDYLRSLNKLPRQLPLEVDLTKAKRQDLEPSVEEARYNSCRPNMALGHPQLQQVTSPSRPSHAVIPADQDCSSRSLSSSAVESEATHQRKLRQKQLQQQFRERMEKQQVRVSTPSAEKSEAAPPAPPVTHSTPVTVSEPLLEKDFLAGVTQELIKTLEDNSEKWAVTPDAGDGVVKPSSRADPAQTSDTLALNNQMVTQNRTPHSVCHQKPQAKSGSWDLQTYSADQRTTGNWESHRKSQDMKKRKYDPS
Numbers without * were called inactive. Shown are actives, neighbours in structure and some others; about 1.5% of the full set was active somewhere.

What do the screens show for `Cc1ccc(NC(=O)Cn2cc(C=O)c3ccccc32)cc1C`?
PvdQ acylase: -6; RAD54 inh: 5; Glyco luc inh: -3; F508del corr: -2; dFosB activator: 20*; RAD52 inh: -1

How did Cc1noc(C)c1S(=O)(=O)Nc1ccc2c(c1)C(=O)N([C@@H](C)CO)C[C@H](C)[C@H](CN(C)S(=O)(=O)c1ccccc1)OCCCC[C@H](C)O2 do in these assays?
RAD54 inh: 4; F508del corr: 0; RAD52 inh: -84

Results for COc1ccc(NC(=O)Nc2ccc3c(c2)C(=O)N([C@@H](C)CO)C[C@H](C)[C@H](CN(C)C)OCCCC[C@H](C)O3)cc1 ?
RAD54 inh: 3; F508del corr: -1; RAD52 inh: -5

Results for CCCC(=O)Nc1ccc2c(c1)C(=O)N(C)C[C@@H](OC)[C@H](C)CN(C(=O)CN1CCOCC1)[C@H](C)CO2 ?
RAD54 inh: -7; F508del corr: 8.4*; RAD52 inh: 14

How did O=C(CS(=O)(=O)c1ccccc1)Nc1ccc(S(=O)(=O)Nc2ncccn2)cc1 do in these assays?
PvdQ acylase: -16; Glyco luc inh: 1; F508del corr: 1; dFosB activator: -2; RAD52 inh: -8

What do the screens show for `CCCNC(=O)N[C@@H]1C=C[C@H](CC(=O)NCCc2ccccc2)O[C@@H]1CO`?
F508del corr: 0

Results for O=C(NCC(c1ccco1)N1CCc2ccccc21)c1ccccc1F (stereo unspecified) ?
PvdQ acylase: -7; RAD54 inh: -10; Glyco luc inh: -1; F508del corr: 2; dFosB activator: -2; RAD52 inh: -6

What do the screens show for `CC1=C(C(=O)NC2CCCCC2C)C2(CCC(C)CC2)OC1=O` (stereo unspecified)?
PvdQ acylase: -11; RAD54 inh: 2; Glyco luc inh: 1; F508del corr: 9.9*; dFosB activator: 8; RAD52 inh: -7

Results for CNC[C@H]1Oc2ccc(NS(C)(=O)=O)cc2CC(=O)N([C@H](C)CO)C[C@@H]1C ?
RAD54 inh: 3; F508del corr: -2; RAD52 inh: -8

How did CCN(CC)c1ccc(/C=N/NC(=O)c2cnccn2)cc1 do in these assays?
PvdQ acylase: 12; Glyco luc inh: 21; F508del corr: 11*; dFosB activator: -9; RAD52 inh: -48

Results for CCCC(=O)NC1=C(Cl)C(=O)c2ccccc2C1=O ?
PvdQ acylase: -12; Glyco luc inh: -3; F508del corr: 45*; dFosB activator: -7; RAD52 inh: 11

What do the screens show for `CCc1ccc(-c2nc(SCC(=O)c3c(N)n(C4CC4)c(=O)[nH]c3=O)n[nH]2)cc1`?
PvdQ acylase: -11; RAD54 inh: 4; Glyco luc inh: 1; F508del corr: 2; dFosB activator: 42*; RAD52 inh: -15

What do the screens show for `COc1cccc(C(=O)Nc2ccc3c(c2)C(=O)N(C)C[C@@H](OC)[C@H](C)CN(CC2CC2)[C@H](C)CO3)c1`?
RAD54 inh: 7; F508del corr: 0; RAD52 inh: -5

How did CC(=O)N1CCc2c(sc(NC(=O)c3ccc(S(=O)(=O)N(C)C)cc3)c2C#N)C1 do in these assays?
PvdQ acylase: -3; RAD54 inh: 3; Glyco luc inh: 2; F508del corr: 0; dFosB activator: 0; RAD52 inh: -52

Results for CS(=O)(=O)N1CC(=O)N2[C@H](C1)[C@H](c1ccc(C#Cc3ccc(F)cc3)cc1)[C@@H]2CO ?
F508del corr: 10*; RAD52 inh: -12

Results for CC(=O)c1ccc(NC(=O)COC(=O)c2ccccc2Sc2ccccc2C#N)cc1 ?
PvdQ acylase: -12; Glyco luc inh: -2; F508del corr: -2; dFosB activator: 40*; RAD52 inh: -15

How did O=C(NCc1ccncc1)c1cccc(S(=O)(=O)NCc2ccccc2)c1 do in these assays?
PvdQ acylase: -15; RAD54 inh: -1; Glyco luc inh: 0; F508del corr: -1; dFosB activator: -4; RAD52 inh: -11

How did CCCCCCC(=O)N(O)C1CC(=O)N(c2ccc(F)cc2)C1=O (stereo unspecified) do in these assays?
PvdQ acylase: -7; RAD54 inh: -6; Glyco luc inh: 78*; F508del corr: 1; dFosB activator: -5; RAD52 inh: -10

Results for CCC(=O)N1CC2(C1)CN(C(=O)Nc1ccccc1F)[C@@H](CO)c1[nH]c3cc(OC)ccc3c12 ?
F508del corr: -2; RAD52 inh: 14

Results for COc1ccccc1C#Cc1ccc2c(c1)[C@H]1[C@H](CCN1C(=O)c1ccncc1)[C@@H](CO)N2 ?
F508del corr: 1; RAD52 inh: 87*

Results for CCc1ccc(CNC(=O)c2ccc(NC(=O)C3=CSCCO3)cc2)cc1 ?
PvdQ acylase: -15; RAD54 inh: -5; Glyco luc inh: 2; F508del corr: -1; dFosB activator: 23*; RAD52 inh: -14

How did CC(=O)Nc1sc(C)c(C)c1C(=O)OCC(=O)Nc1cccc(C)c1 do in these assays?
PvdQ acylase: -12; RAD54 inh: -10; Glyco luc inh: 66*; F508del corr: -2; dFosB activator: 14; RAD52 inh: -13

What do the screens show for `Cc1ccc(C)c(N2CCN(c3cnn(-c4nc5ccccc5s4)c(=O)c3Cl)CC2)c1`?
PvdQ acylase: -6; RAD54 inh: 1; Glyco luc inh: 114*; dFosB activator: 8

Results for Cc1ccc(/C=N/Nc2ccnc3cc(Cl)ccc23)c(C)c1 ?
PvdQ acylase: -14; RAD54 inh: 6; Glyco luc inh: -16; F508del corr: -3; dFosB activator: 49*; RAD52 inh: -12

Results for Cc1c(C)n(Cc2ccccc2)c2ccc(C(=O)NCCN3CCOCC3)cc12 ?
PvdQ acylase: -10; RAD54 inh: -11; Glyco luc inh: -2; F508del corr: 0; dFosB activator: -7; RAD52 inh: 16

Results for CCN1CCN(c2cc(C)c3cc(NC(=S)N(C)Cc4ccccc4)ccc3n2)CC1 ?
PvdQ acylase: -11; RAD54 inh: 18; Glyco luc inh: -3; F508del corr: 0; dFosB activator: -3; RAD52 inh: 23

What do the screens show for `COCCN(C(=O)COC(=O)COc1ccc(Cl)c(C)c1)c1c(N)n(Cc2ccccc2)c(=O)[nH]c1=O`?
PvdQ acylase: -14; RAD54 inh: -11; Glyco luc inh: 2; F508del corr: 2; dFosB activator: -6; RAD52 inh: 1

Results for O=C(CCc1ccccc1)NCC(c1ccco1)N1CCc2ccccc21 (stereo unspecified) ?
PvdQ acylase: -3; RAD54 inh: -1; Glyco luc inh: 9; F508del corr: 14*; dFosB activator: -11; RAD52 inh: -7
